HPGD inh = inhibitors of human 15-hydroxyprostaglandin dehydrogenase (HPGD); P15428; purified HPGD, NADH fluorescence kinetic, PGE2 substrate; Potency, µM, most hits filed as inhibitors; actives 4.3% (n = 150,000); AID 894
Target sequence (P15428 whole entry, looked up): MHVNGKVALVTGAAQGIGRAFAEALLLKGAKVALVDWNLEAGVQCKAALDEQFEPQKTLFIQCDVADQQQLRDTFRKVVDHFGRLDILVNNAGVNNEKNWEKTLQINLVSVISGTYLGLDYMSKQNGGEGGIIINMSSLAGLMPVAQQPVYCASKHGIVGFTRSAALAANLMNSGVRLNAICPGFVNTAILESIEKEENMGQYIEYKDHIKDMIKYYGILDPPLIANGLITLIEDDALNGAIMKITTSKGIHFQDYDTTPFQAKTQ
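20 nM HPGD preincubated 15 min at room temperature with compound in 50 mM Tris-HCl pH 8, 0.01% Tween 20. Started with 1 mM NAD+ and 30 uM prostaglandin E2; NADH fluorescence (360/450 nm) read 5 times over 30-s intervals, last minus first.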
IMPase cell inh = cell-permeable inhibitors of inositol monophosphatase (IMPase); P97697; AID 901; 120,000 tested, under 10 active; inhibition (IP1 accumulation), % at 46.1 µM; CHO-M1 cells, IP1 accumulation, HTRF TR-FRET ratio; active means well fitted curve in the direction sought with a large enough effect in the signal ratio, not every such curve was filed as active; inconclusive means small, poorly fitted or top-dose-only effect, or a change in a side signal; inactive means no such curve, though single readings can be large or run the other way; the % refers to the signal ratio;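 further: cells stimulated with carbachol in lithium chloride buffer; higher means more IMPase inhibition seen as more IP1 and lower FRET ratio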
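CHO-M1, 2000 cells/well, cultured 16–30 h; cpd up to 46 uM; carbachol (50 uM solution, stimulation buffer w/ 50 mM LiCl, pH 7.4), 30 min 37C; IP-One TR-FRET, 10 min RT; Ex 320/Em 665, 620; Hill-fit AC50.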
ALDH1A1 block = ALDH1A1 (human) enzyme inhibition. Purified ALDH1A1, NADH fluorescence, propionaldehyde substrate. Potency, µM (doses to about 75.3 µM), most hits filed as inhibitors. actives 7.3% (n = 220,000). AID 1030
Target sequence (P00352 whole entry, looked up): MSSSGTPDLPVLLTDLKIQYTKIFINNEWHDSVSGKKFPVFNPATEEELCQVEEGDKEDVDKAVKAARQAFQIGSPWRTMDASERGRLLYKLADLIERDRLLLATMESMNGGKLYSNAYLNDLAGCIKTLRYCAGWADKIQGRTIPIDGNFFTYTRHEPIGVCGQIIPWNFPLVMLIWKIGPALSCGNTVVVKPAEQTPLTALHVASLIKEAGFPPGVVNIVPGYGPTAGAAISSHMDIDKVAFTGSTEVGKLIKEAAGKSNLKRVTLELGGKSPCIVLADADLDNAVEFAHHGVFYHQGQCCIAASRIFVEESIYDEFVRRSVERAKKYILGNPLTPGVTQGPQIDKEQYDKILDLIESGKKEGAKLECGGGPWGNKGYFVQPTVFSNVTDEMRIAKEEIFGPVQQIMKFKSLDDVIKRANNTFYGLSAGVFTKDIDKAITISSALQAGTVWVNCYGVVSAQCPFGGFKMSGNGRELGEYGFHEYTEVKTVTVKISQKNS
Each line names hits and unclear results; the compound was inactive in the other large screens. Hits are enriched below; roughly 9% of the tested compounds scored in any of these assays. Unless noted, the call rests on the fitted dose curve; in most records, active means well fitted inhibition curve with a large enough effect (not every such curve was filed as active); inconclusive means small, poorly fitted or top-dose-only effect, or another doubt; inactive means no such curve, though single readings can be large or run the other way.

Cc1ccc(C(=O)N2CCC(Cc3ccccc3)CC2)cc1[N+](=O)[O-]	ALDH1A1 block 14µM (no result: HPGD inh, IMPase cell inh)
COc1ccc(NC(=O)CN2CCN(CC(=O)Nc3ccccc3Cl)CC2)cc1	ALDH1A1 block 8.9µM
COc1cc(OC)c(CNC2CCCCCC2)cc1Br	ALDH1A1 block 7.9µM (no result: HPGD inh, IMPase cell inh)
C/C1=C2N=C(/C=C3N=C(/C(C)=C4\[N-]C(C)(C5N=C1C(C)(CCC(=O)NCC(C)OP(=O)([O-])O[C@H]1C(O)C(n6cnc7cc(C)c(C)cc76)O[C@@H]1CO)C5CC(N)=O)C(C)(CC(N)=O)C4CCC(N)=O)C(C)(CC(N)=O)C\3CCC(N)=O)C(C)(C)C/2CCC(N)=O.[CH2-]C1OC(n2cnc3c(N)ncnc32)C(O)C1O.[Co] (some centres undefined)	none (no result: IMPase cell inh)
Cc1ccc(/C=C2\SC(=S)N(/N=C/c3cc([N+](=O)[O-])ccc3O)C2=O)o1	ALDH1A1 block 7.08µM (no result: HPGD inh, IMPase cell inh)
COC(=O)C1=C(C)[C@H](O)[C@@H](C)[C@](C)(c2cc(OC)c(C)c(OC)c2COc2ccccc2)O1	none (no result: IMPase cell inh)
COc1ccc(OC)c(NC(=O)c2c(NC(=O)CCC(=O)O)sc3c2CCCCC3)c1	none (no result: IMPase cell inh)
O=C(/C=C/c1ccccc1)NC1CCSC1=O (centres undefined)	none
CSc1nc(-c2ccccc2)nn1C(=O)c1ccc(C)cc1	ALDH1A1 block inconclusive
COc1ccc(S(=O)(=O)NCCSC(C)(C)C)cc1Cl	ALDH1A1 block inconclusive
CC(=O)CSc1nc(N)c(C#N)c(-c2cccs2)c1C#N	ALDH1A1 block inconclusive
CCc1nc2c(nnn2Cc2ccc(F)cc2)c(=O)[nH]1	HPGD inh 14µM
CCCNC(=O)c1cc2nc(-c3ccc(Br)cc3)cc(C(F)(F)F)n2n1	none (no result: HPGD inh, ALDH1A1 block)
N#CCSc1nc2ccccc2c(=O)n1CCC(=O)NC1CCCCC1	ALDH1A1 block inconclusive
COc1ccccc1NC(=O)CNC(=O)c1ccccc1C	HPGD inh 20µM
CC1CC[C@@]2(OC1)OC1CC3C4CC=C5CC(O)CC[C@@]5(C)C4CC[C@]3(C)C1C2C (some centres undefined)	none (no result: IMPase cell inh)
Cc1nc2cc(NCc3cc([N+](=O)[O-])ccc3O)ccc2n1Cc1ccccc1	none (no result: HPGD inh, IMPase cell inh)
Cn1c(CN2CCOCC2)nnc1SCc1ccc(C#N)cc1	none (no result: HPGD inh, IMPase cell inh)
O=C(CNC(=O)c1ccc(F)cc1)N/N=C/c1ccc(O)c([N+](=O)[O-])c1	HPGD inh 25µM, ALDH1A1 block inconclusive
CC(C)(C)C(=O)[C@@H]1[C@@H]2C(=O)N(c3ccc4c(c3)OCCO4)C(=O)[C@@H]2C2c3ccccc3C=CN21 (some centres undefined)	HPGD inh inconclusive, ALDH1A1 block inconclusive
CCCC(=O)c1cc(F)c(N2CCOCC2)cc1C	none
CCN1CCN(Cc2nc3c(c(=O)n(C)c(=O)n3C)n2CCCc2ccccc2)CC1	ALDH1A1 block 12.6µM
CCOC(=O)c1cc(C(=O)OCC)c(=O)[nH]c1C	ALDH1A1 block inconclusive (no result: IMPase cell inh)
Cc1cc(C=O)c(C)n1-c1ccc(Oc2ccc([N+](=O)[O-])cn2)cc1	ALDH1A1 block 10µM (no result: IMPase cell inh)
O=c1/c(=C\c2cc([N+](=O)[O-])cc([N+](=O)[O-])c2O)sc2nc3ccccc3n12	ALDH1A1 block 7.9µM (no result: HPGD inh, IMPase cell inh)
COc1ccc(C(=O)N2CCC3(CC2)CCN(c2ccncc2)CC3)cc1	none (no result: IMPase cell inh)
Cc1ccc(C2CC(=O)N3CN(Cc4ccco4)CSC3=C2C#N)cc1 (centres undefined)	HPGD inh 15.8µM, ALDH1A1 block 11.2µM
CCOc1ccc(C(=O)CCN2CCCCCC2)cc1	ALDH1A1 block 0.0631µM
COc1ccccc1NC(=O)N1CCN(c2cc(-c3ccccc3)nc3ncnn23)CC1	none
O=C(CCC1CCCN(C(=O)Cn2cnnn2)C1)NCc1ccccc1F (centres undefined)	none (no result: HPGD inh, IMPase cell inh)
CCC(C)NS(=O)(=O)c1ccc(S(=O)(=O)N2CC=C(c3ccc(F)cc3)CC2)cc1 (centres undefined)	HPGD inh inconclusive (no result: IMPase cell inh)
Cc1ccc(/C=C/C(=O)O)cc1S(=O)(=O)NC1CCS(=O)(=O)C1 (centres undefined)	none (no result: HPGD inh, IMPase cell inh)
COc1cccc(/C=N/n2c(-c3cccs3)n[nH]c2=S)c1	HPGD inh 2.24µM, ALDH1A1 block inconclusive
O=C(CCc1nc(-c2ccccc2)no1)NCC1CCCO1 (centres undefined)	HPGD inh 25.1µM, ALDH1A1 block inconclusive
COC(=O)[C@@]1(Cc2ccc(F)cc2)[C@H]2c3cc(C(=O)N(C)C)n(CCN4CCOCC4)c3C[C@H]2CN1C(=O)c1ccccc1	none (no result: IMPase cell inh)
COc1cc(OC)c(C2CC(=O)Nc3ccc4ccccc4c32)cc1OC (centres undefined)	none (no result: HPGD inh, ALDH1A1 block)
CCOC(=O)c1c(NC(=O)CN2CCCc3ccccc32)sc(C)c1C	ALDH1A1 block inconclusive
COc1ccc(C(C)=O)cc1COc1nc(C)nc2ccccc12	none (no result: HPGD inh, IMPase cell inh)
Cn1c(SCC(=O)N2CCN(c3ccccc3)CC2)nnc1-c1ccccc1	ALDH1A1 block 7.9µM
O=C(O/N=C1\CCCCC1c1ccc([N+](=O)[O-])cc1[N+](=O)[O-])c1c(F)cccc1F (centres undefined)	ALDH1A1 block 18µM
Cc1c(O)ccc(C(=O)COc2ccc(F)cc2)c1O	ALDH1A1 block 18µM (no result: HPGD inh)
COc1ccc(CNC(=O)C(c2cccs2)N(Cc2ccco2)C(=O)Cc2cccs2)cc1 (centres undefined)	ALDH1A1 block 2µM
O=c1oc2ccccc2c(NCc2ccccc2)c1[N+](=O)[O-]	HPGD inh 25.1µM, ALDH1A1 block 11.2µM (no result: IMPase cell inh)
Cc1ccccc1C(=O)Nn1cnc2ccccc2c1=O	none (no result: HPGD inh, IMPase cell inh)
COCCCNC(=S)N1CCC(NC(=O)Nc2ccc(C)cc2)CC1	none (no result: HPGD inh, IMPase cell inh)
CCOc1ccc(NC2c3ccccc3C(=O)N2Cc2ccc3c(c2)OCO3)cc1 (centres undefined)	HPGD inh 28.2µM, ALDH1A1 block inconclusive
COc1ccc(Cc2nnc(NC(=O)c3cccs3)s2)cc1OC	none (no result: HPGD inh, IMPase cell inh)
O=C(/C=C/c1ccccc1)Oc1cccc(C(=S)N2CCOCC2)c1	ALDH1A1 block 4.5µM (no result: HPGD inh, IMPase cell inh)
CC(C)c1ccc(CN(C(=O)/C=C/c2ccco2)C2CCS(=O)(=O)C2)cc1 (centres undefined)	ALDH1A1 block 18µM (no result: HPGD inh, IMPase cell inh)
CCc1nnc(NS(=O)(=O)c2ccc(NC(=S)NC(=O)/C=C/c3ccc(F)cc3)cc2)s1	ALDH1A1 block inconclusive
COc1ccc(OC)c(C2C(C#N)=C(N)Oc3c2c(C)nn3-c2cccc(Cl)c2)c1 (centres undefined)	ALDH1A1 block inconclusive
Cc1cccc(C)c1NC(=S)N/N=C/c1c(Cl)cccc1Cl	none (no result: HPGD inh, IMPase cell inh)
COCCN(C(=O)c1cc(OC)c(OC)c(OC)c1)c1c(N)n(Cc2ccccc2)c(=O)[nH]c1=O	none (no result: HPGD inh, IMPase cell inh)
NC(=O)CSc1cn(Cc2ccccc2)c2ccccc12	ALDH1A1 block 7.9µM (no result: HPGD inh, IMPase cell inh)
COC(=O)N/N=C/c1c[nH]c2ccccc12	none (no result: IMPase cell inh)
O=C(CSc1nnnn1C1CCCC1)Nc1ccc(F)cc1	ALDH1A1 block inconclusive
CN(C)/C=C1/Sc2ccccc2C1=O	ALDH1A1 block inconclusive
CC1CC2C3CCC4=CC(=O)C=C[C@@]4(C)[C@]3(F)C(O)C[C@]2(C)[C@]1(O)C(=O)CO (some centres undefined)	none (no result: IMPase cell inh)
Cc1ccc(S(=O)(=O)NC(C)(C)CSc2nnc(Nc3ccccc3)s2)cc1	ALDH1A1 block 20µM
CCOC(=O)c1oc2cc(O)ccc2c(=O)c1-c1ccccc1OC	ALDH1A1 block inconclusive
COc1cccc(C(c2c(NC(=O)c3ccccc3)sc(C)c2C)N2CCN(C)CC2)c1 (centres undefined)	none
Cc1[nH]nc2c1C(c1cccc(O)c1)C1=C(CC(C)(C)CC1=O)N2 (centres undefined)	HPGD inh inconclusive, ALDH1A1 block inconclusive
CCc1ccccc1N1CC23C=CC(O2)C(C(=O)O)C3C1=O (centres undefined)	none
Cc1ccc2nc(/C(C#N)=C/c3ccc(-c4ccc(F)cc4F)o3)[nH]c2c1	none (no result: HPGD inh, ALDH1A1 block)
COc1ccc(OC)c2c(C)cc(NCCN3CCOCC3)nc12	ALDH1A1 block inconclusive
CC1CCCCC1NC(=O)C1CCN(C(=O)NC2CCCCC2)CC1 (centres undefined)	none
CCN(CC)S(=O)(=O)c1cnccc1N1CCN(c2cccc(Cl)c2)CC1	none (no result: IMPase cell inh)
O=C1N/C(=C/c2cccn2-c2ccccc2)C(=O)N1Cc1ccc(F)cc1	ALDH1A1 block inconclusive (no result: IMPase cell inh)
CC1CCN(C(c2cccs2)c2nnnn2Cc2ccccc2)CC1 (centres undefined)	ALDH1A1 block 2µM
O=C(NCc1ccco1)C1CC(=O)N(c2ccc(Cl)cc2)C1 (centres undefined)	none (no result: HPGD inh, IMPase cell inh)
CC1(C)CC(=O)c2cnc(N)nc2C1	ALDH1A1 block inconclusive
COc1ccc(N2CCN(C(=O)c3ccc(C(C)(C)C)cc3)CC2)cc1	ALDH1A1 block 8.9µM
CC(C(=O)Nc1ccncc1)(c1ccccc1)c1ccccc1	none (no result: HPGD inh, IMPase cell inh)
